Bioassay records (PubChem)
GLD-1 TGE inh = GLD-1-TGE RNA interaction inhibition (C. elegans); hit rate 0.44% among 320,000; inhibition, % at 5.96 µM; Q17339; purified GLD-1 + fluorescein TGE RNA, fluorescence polarization;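 active = percent inhibition above a per-plate cutoff, the plate mean of test compounds plus 3 SD, cut at about 30% in these data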
MEX-5 binding = C. elegans MEX-5 TCR-2 RNA binding activity; MEX-5/FITC-TCR2 RNA binding, fluorescence polarization; active compounds read low; activity score (negative = inhibition of binding), % at 10 µM; hit rate 0.38% among 300,000; AID 1832;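 active = inhibition past about -25% in most replicates, and total fluorescence under double the plate's negative control median, limit read from the data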
Target sequence (Q9XUB2 whole entry, looked up): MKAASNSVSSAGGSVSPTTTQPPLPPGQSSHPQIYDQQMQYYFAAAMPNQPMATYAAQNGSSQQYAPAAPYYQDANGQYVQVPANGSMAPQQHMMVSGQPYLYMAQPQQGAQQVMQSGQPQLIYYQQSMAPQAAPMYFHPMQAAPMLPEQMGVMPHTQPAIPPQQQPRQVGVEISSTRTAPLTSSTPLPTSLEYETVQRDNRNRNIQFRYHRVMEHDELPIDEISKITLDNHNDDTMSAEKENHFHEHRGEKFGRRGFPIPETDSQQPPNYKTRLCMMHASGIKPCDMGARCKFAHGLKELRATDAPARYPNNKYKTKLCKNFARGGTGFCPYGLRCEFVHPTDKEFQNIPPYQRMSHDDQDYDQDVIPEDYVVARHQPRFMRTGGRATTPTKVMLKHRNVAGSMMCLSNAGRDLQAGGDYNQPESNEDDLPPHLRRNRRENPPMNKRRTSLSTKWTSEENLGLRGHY
E coli Lon inh = inhibits E. coli Lon protease | P0A9M0 | purified E. coli Lon protease, fluorescence polarization | inhibition, % at 7.94 µM | hit rate 0.42% among 360,000 | AID 602123; in the data active = inhibition above about 13%, passing the limit was not always enough
EBV gp42 block = inhibitors of Epstein-Barr virus glycoprotein 42; inhibition, % (tested at 21.74 µM); Q1HVG2; Fluorescence polarization binding assay, mP read-out; hit rate 0.42% among 220,000; in the data active = inhibition above about 50%
Target sequence (Q1HVG2 whole entry, looked up): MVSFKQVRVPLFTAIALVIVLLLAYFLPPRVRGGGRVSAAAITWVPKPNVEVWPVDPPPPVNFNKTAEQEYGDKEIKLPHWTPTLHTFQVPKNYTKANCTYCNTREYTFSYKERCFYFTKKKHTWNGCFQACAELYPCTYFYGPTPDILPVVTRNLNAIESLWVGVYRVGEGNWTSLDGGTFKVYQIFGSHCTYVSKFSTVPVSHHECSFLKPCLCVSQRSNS
Bcl-xL primary = inhibitors of human Bcl-xL. Q07817. GST-Bcl-xL / FITC-Bim BH3 peptide fluorescence polarization. inhibition, % at 10.9 µM. hit rate 0.7% among 320,000. AID 2129;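 active = inhibition above the mean of all tested compounds plus 3 SD, cutoff set per campaign, cut at about 30% in these data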;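 note: inhibitors lower millipolarization by displacing the labeled peptide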
MCL1 BIM primary = disrupts human MCL1 binding to BIM-BH3 peptide. Q07820. GST-MCL1 / FITC-Bim-BH3 fluorescence polarization. inhibition, % at 10.9 µM. hit rate 0.68% among 320,000;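 active = inhibition above the mean inhibition of all tested compounds plus 3 SD, set per campaign, cut at about 40% in these data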;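 note: higher means more loss of mP so more displacement of Bim peptide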
Bcl-xL conf = Bcl-xL (human) inhibition, MCL1 counter-screen confirmation; shares compounds with MCL1 BIM primary; GST-Bcl-xL / FITC-Bim BH3 peptide FP binding; inhibition, % at 10.9 µM; hit rate 54% among 1,700;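 active = inhibition above a cutoff equal to the mean inhibition of all tested compounds plus 3 SD, cut at about 30% in these data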
MCL1 inh confirm = confirmation of human MCL1 and BIM-BH3 interaction inhibitors | shares compounds with MCL1 BIM primary | GST-MCL1 / FITC-Bim-BH3 fluorescence polarization | inhibition, % at 10.9 µM | hit rate 61% among 1,700 | AID 2168;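 active = inhibition above the average of all tested compounds plus 3 SD, cut at about 40% in these data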
Each line names hits and unclear results; the compound was inactive in the other large screens (follow-up assays come after a bar, where shown). Only some compounds are listed: those with a hit (about 1.5% of all), similar ones and a draw of the others.

CCOC(=O)C(=O)Nc1ccccc1C(=O)Nc1ccc(OC)cc1	none (no result: MEX-5 binding)
CC1=CC(=Nc2c(C)n(C)n(-c3ccccc3)c2=O)C=CC1=O	GLD-1 TGE inh 76, Bcl-xL primary 125, MCL1 BIM primary 126 (no result: E coli Lon inh) | Bcl-xL conf inactive | MCL1 inh confirm inactive
COCCCn1c(=O)/c(=C\c2ccccc2OC(F)F)s/c1=C(/C#N)C(=O)N1CCOCC1	MCL1 BIM primary active | Bcl-xL conf inactive | MCL1 inh confirm inactive
O=C1/C(=C\c2cccc(O)c2O)SC(=S)N1Cc1ccccc1	none (no result: EBV gp42 block)
C=CCN1C=C2C(=O)C(C)(OC(=O)CCC(=O)OC)C(=O)C(Br)=C2C=C1c1ccc(OC)cc1 (stereo not drawn)	MEX-5 binding -27.9, Bcl-xL primary 70.9, MCL1 BIM primary 74.1 | Bcl-xL conf 52.0 | MCL1 inh confirm 56.1
O=C(O)CN1C(=O)/C(=C\c2cc([N+](=O)[O-])ccc2OCc2ccccc2Cl)SC1=S	MCL1 BIM primary 50.7 (no result: EBV gp42 block) | Bcl-xL conf inactive | MCL1 inh confirm 47.2
CCn1cc(C(=O)NN)c(=O)c2cc(F)c(N3CCOCC3)cc21	MCL1 BIM primary 41 (no result: EBV gp42 block) | Bcl-xL conf inactive | MCL1 inh confirm inactive
COC(=O)C1=C(C)NC(=O)/C1=C\N(C)C	GLD-1 TGE inh 68, Bcl-xL primary 91, MCL1 BIM primary 105 | Bcl-xL conf inactive | MCL1 inh confirm inactive
CCc1cc(=O)oc2cc(C)c(CN3CCCC(C)C3)c(O)c12 (stereo not drawn)	MCL1 BIM primary 47 | Bcl-xL conf inactive | MCL1 inh confirm inactive
O=C(CSc1nc2ccccc2c(=O)[nH]1)c1ccc(O)c(O)c1	MCL1 BIM primary 48.2 | Bcl-xL conf 38.1 | MCL1 inh confirm 66.3
O=c1oc(-c2ccc(Br)o2)nc2ccccc12	MCL1 BIM primary 98 | Bcl-xL conf inactive | MCL1 inh confirm inactive
N#Cc1c(NC(=O)CSc2nnc(-c3ccco3)n2-c2ccccc2)sc2c1CCC2	none
O=C1c2cccc3c(N4CCCCC4)ccc(c23)C(=O)N1c1ccc(O)cc1	GLD-1 TGE inh 36, MEX-5 binding inconclusive, Bcl-xL primary 54, MCL1 BIM primary 68 | Bcl-xL conf 60 | MCL1 inh confirm 72
COc1cccc(N=C2CC(C)(C)CC(=O)/C2=C(/O)c2ccccc2)c1	none
CC1(OC(=O)c2cnc3ccccc3n2)C(=O)C=C2C=C(C3CC3)OC=C2C1=O (stereo not drawn)	GLD-1 TGE inh 114, MEX-5 binding -53, Bcl-xL primary 118, MCL1 BIM primary 130 (no result: E coli Lon inh, EBV gp42 block) | Bcl-xL conf 81 | MCL1 inh confirm 117
COc1ccc2c(c1)SCCC2=O	none
CCN1C(=O)c2ccccc2S(=O)c2ccc(C(=O)N3CCN(C(=O)c4ccco4)CC3)cc21 (stereo not drawn)	none
O=C(NC(=S)Nc1cccc(S(=O)(=O)NC2=NCCC2)c1)c1cc(-c2ccco2)nc2ccccc12	Bcl-xL primary 44.2, MCL1 BIM primary 54.2 | Bcl-xL conf 38.7 | MCL1 inh confirm 42.4
Cc1ccc(-n2[nH]c(C)c(C=Nc3ccc4[nH]c(=O)[nH]c4c3)c2=O)cc1C	Bcl-xL primary 60.4, MCL1 BIM primary 116.8 | Bcl-xL conf 102.6 | MCL1 inh confirm 129.5
CCC(C)Sc1ccc(-c2nc3ccc(C)cn3c2NC2CCCCC2)cc1 (stereo not drawn)	Bcl-xL primary 47.6, MCL1 BIM primary 48.0 (no result: E coli Lon inh, EBV gp42 block) | Bcl-xL conf inactive | MCL1 inh confirm inactive
O=S1(=O)CC(O)C(N(CCO)C(=S)Nc2ccccc2)C1 (stereo not drawn)	none
Cc1ccc(/C=C/C(=O)NCc2ccccn2)o1	MCL1 BIM primary 40.8 | Bcl-xL conf inactive | MCL1 inh confirm 51.4
Cc1cc(C(=O)COC(=O)COc2ccccc2C#N)c(C)n1CC1CCCO1 (stereo not drawn)	none (no result: MEX-5 binding, EBV gp42 block)
COc1cc(/C=C2\CCCc3c2nc2ccccc2c3C(=O)O)cc(OC)c1O	none
Cc1noc(C)c1S(=O)(=O)N(CC(=O)NCc1ccccc1)c1ccc(C(C)C)cc1	none (no result: EBV gp42 block)
CC(Oc1ccc(F)cc1)C(=O)Nc1cccc(-c2nn[nH]n2)c1 (stereo not drawn)	MCL1 BIM primary 41 (no result: EBV gp42 block) | Bcl-xL conf inactive | MCL1 inh confirm inactive
CCOc1ccc(/C=C2\CCCc3c2nc2ccccc2c3C(=O)O)cc1OC	GLD-1 TGE inh 150, MEX-5 binding inconclusive, E coli Lon inh 178, Bcl-xL primary 176, MCL1 BIM primary active (no result: EBV gp42 block) | Bcl-xL conf 183 | MCL1 inh confirm active
CC(=O)n1c(C=Nc2ccc(Cl)cc2)c(O)c2ccccc21	MEX-5 binding inconclusive, EBV gp42 block 124.7, Bcl-xL primary 80.8, MCL1 BIM primary 58.9 | Bcl-xL conf 154.4 | MCL1 inh confirm 184.9
C=CCNC(=O)C(C#N)c1nc2ccccc2nc1N1CCCCCC1 (stereo not drawn)	GLD-1 TGE inh 57, Bcl-xL primary 74, MCL1 BIM primary 71 | Bcl-xL conf 32 | MCL1 inh confirm inactive
Cc1ccc(C(=O)NCC(=O)NCC(=O)OCC(=O)c2ccc(Br)cc2)cc1	MCL1 BIM primary 54 | Bcl-xL conf inactive | MCL1 inh confirm inactive
C/C(O)=c1/ccc2cccc3nc(C)nc1c23	MEX-5 binding -41, EBV gp42 block 110, Bcl-xL primary 71, MCL1 BIM primary 61 | Bcl-xL conf 62 | MCL1 inh confirm 57
Cc1cccn2c(=O)c3cc(C#N)c(=N)n(CCCN4CCOCC4)c3nc12	none (no result: EBV gp42 block)
CCOC(=O)C1CCCN(Cc2c(C(=O)N3CCOCC3)nc3ccccn23)C1 (stereo not drawn)	none
COc1ccc(OCC(O)CNC(=O)c2ccc(OC)cc2)cc1 (stereo not drawn)	MCL1 BIM primary 44.5 | Bcl-xL conf inactive | MCL1 inh confirm inactive
COc1ccc(CNC(=O)C(C#N)c2nc3ccccc3nc2N2CCCC2)cc1 (stereo not drawn)	MEX-5 binding inconclusive, Bcl-xL primary 46, MCL1 BIM primary 54 | Bcl-xL conf 63 | MCL1 inh confirm 75
CC/C(=N\NC(=O)C1CCCC1)c1ccc(Br)cc1	none (no result: GLD-1 TGE inh, EBV gp42 block, Bcl-xL primary, MCL1 BIM primary)
O=c1cc(CSc2nnc3ccccn23)c2c(ccc3ccccc32)o1	GLD-1 TGE inh 66, Bcl-xL primary 76, MCL1 BIM primary 88 | Bcl-xL conf inactive | MCL1 inh confirm inactive
O=C(Cn1nnc(-c2ccccc2)n1)N/N=C/c1cccc([N+](=O)[O-])c1O	MCL1 BIM primary 46.4 | Bcl-xL conf 46.6 | MCL1 inh confirm 86.8
CCn1c(C)cc(/C=C2/NC(=O)N(Cc3ccccc3F)C2=O)c1C	none
CCC(C)(C)NC(=O)C(c1ccccn1)N(C(=O)c1csnn1)c1ccc(C)cc1 (stereo not drawn)	none
Cc1n[nH]c(C)c1S(=O)(=O)N1CCC(C(=O)Nc2cccc(F)c2)CC1	none (no result: EBV gp42 block)
Cc1cccc(OCC(=O)OC(C)C(=O)Nc2ccc(S(=O)(=O)N3CCCCC3)cc2)c1 (stereo not drawn)	none (no result: EBV gp42 block)
O=C1/C(=C\c2cc([N+](=O)[O-])ccc2O)SC(=S)N1Cc1ccc(Cl)cc1	GLD-1 TGE inh 46.8, MEX-5 binding inconclusive, Bcl-xL primary 75.6, MCL1 BIM primary 65.5 (no result: EBV gp42 block) | Bcl-xL conf 88.0 | MCL1 inh confirm 104.7
CCOC(=O)c1c(N)sc(N)c1C(=O)OCC	none
O=C(Oc1ccccc1C(=S)N1CCOCC1)c1cccc([N+](=O)[O-])c1	none (no result: EBV gp42 block)
